Assay results as given in PubChem BioAssay (NCATS).
Results filed as inconclusive are left out. A call without a number means that no potency is given here. A number with no mark means an inactive call. The source made the active and inactive calls. Calls follow the shape of the dose curve; as a rule, active = well fitted curve in the direction sought with a large enough effect; inconclusive = small, poorly fitted or top-dose-only effect, or another doubt; inactive = no such curve, though single readings can be large; an effect the other way counts as inactive or inconclusive.

How the values were obtained:
[1] = molecular target: Rap guanine nucleotide exchange factor 3 (Homo sapiens) (UniProt O95398); assay: Confirmatory qHTS for antagonist of cAMP-regulated guanine nucleotide exchange factor 3 (EPAC1) (AID 1645880); also: nearly all actives have a fitted effect of over 55% in size; also: potency is read from the fitted curve at half-maximal effect
Rap guanine nucleotide exchange factor 3 (Homo sapiens), sequence (O95398 whole entry, looked up): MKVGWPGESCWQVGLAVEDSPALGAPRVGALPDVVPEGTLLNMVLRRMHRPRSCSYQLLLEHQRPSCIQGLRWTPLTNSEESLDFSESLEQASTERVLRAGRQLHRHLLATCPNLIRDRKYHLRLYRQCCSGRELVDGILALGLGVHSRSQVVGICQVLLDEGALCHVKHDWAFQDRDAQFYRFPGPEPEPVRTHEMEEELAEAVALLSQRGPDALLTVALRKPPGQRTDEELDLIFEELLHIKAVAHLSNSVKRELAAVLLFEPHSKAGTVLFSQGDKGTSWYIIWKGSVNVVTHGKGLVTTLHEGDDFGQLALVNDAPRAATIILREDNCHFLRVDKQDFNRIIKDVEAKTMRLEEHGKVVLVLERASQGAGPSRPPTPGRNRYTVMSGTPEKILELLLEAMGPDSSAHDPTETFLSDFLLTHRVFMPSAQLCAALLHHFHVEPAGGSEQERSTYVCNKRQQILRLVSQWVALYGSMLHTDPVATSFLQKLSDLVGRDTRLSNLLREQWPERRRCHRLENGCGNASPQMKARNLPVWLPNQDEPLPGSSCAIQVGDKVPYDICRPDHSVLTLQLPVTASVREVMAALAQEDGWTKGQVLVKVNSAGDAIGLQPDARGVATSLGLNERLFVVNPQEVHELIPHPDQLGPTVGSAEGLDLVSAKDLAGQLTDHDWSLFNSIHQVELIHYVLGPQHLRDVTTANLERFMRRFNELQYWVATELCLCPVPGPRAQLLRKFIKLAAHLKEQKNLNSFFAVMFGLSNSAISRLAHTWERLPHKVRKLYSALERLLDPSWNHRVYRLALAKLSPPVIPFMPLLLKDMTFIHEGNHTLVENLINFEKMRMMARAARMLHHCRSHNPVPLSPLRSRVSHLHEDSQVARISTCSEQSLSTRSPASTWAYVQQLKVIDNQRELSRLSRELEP
Procedure, shortened: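 Nucleotide exchange uses 100 nM EPAC1, 250 nM RAP1B-BODIPY-GDP and 50 uM GDP, with compounds in a concentration-titration series. After 5 min at room temperature, fluorescence (480 nm ex/540 nm em) is read every 5 min for 30 min. Data are normalized to control ATA and DMSO.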

[2] = molecular target: Rap guanine nucleotide exchange factor 3 (Homo sapiens) (UniProt O95398); assay: Confirmatory qHTS for agonist of cAMP-regulated guanine nucleotide exchange factor 3 (EPAC1) (AID 1645881); also: nearly all actives have a fitted effect of over 75% in size; also: potency is read from the fitted curve at half-maximal effect;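 as to activation: EPAC1 catalysed release of BODIPY-GDP from Rap1B seen as fluorescence loss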
[3] = molecular target: Rap guanine nucleotide exchange factor 4 (Homo sapiens) (UniProt Q8WZA2); assay: Confirmatory qHTS for agonist of cAMP-regulated guanine nucleotide exchange factor 4 (EPAC2) (AID 1645884);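 also: nucleotide exchange releases bodipy-GDP from Rap1 and this lowers its fluorescence; nearly all actives have a fitted effect of over 65% in size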; also: potency is read from the fitted curve at half-maximal effect
Rap guanine nucleotide exchange factor 4 (Homo sapiens), sequence (Q8WZA2 whole entry, looked up): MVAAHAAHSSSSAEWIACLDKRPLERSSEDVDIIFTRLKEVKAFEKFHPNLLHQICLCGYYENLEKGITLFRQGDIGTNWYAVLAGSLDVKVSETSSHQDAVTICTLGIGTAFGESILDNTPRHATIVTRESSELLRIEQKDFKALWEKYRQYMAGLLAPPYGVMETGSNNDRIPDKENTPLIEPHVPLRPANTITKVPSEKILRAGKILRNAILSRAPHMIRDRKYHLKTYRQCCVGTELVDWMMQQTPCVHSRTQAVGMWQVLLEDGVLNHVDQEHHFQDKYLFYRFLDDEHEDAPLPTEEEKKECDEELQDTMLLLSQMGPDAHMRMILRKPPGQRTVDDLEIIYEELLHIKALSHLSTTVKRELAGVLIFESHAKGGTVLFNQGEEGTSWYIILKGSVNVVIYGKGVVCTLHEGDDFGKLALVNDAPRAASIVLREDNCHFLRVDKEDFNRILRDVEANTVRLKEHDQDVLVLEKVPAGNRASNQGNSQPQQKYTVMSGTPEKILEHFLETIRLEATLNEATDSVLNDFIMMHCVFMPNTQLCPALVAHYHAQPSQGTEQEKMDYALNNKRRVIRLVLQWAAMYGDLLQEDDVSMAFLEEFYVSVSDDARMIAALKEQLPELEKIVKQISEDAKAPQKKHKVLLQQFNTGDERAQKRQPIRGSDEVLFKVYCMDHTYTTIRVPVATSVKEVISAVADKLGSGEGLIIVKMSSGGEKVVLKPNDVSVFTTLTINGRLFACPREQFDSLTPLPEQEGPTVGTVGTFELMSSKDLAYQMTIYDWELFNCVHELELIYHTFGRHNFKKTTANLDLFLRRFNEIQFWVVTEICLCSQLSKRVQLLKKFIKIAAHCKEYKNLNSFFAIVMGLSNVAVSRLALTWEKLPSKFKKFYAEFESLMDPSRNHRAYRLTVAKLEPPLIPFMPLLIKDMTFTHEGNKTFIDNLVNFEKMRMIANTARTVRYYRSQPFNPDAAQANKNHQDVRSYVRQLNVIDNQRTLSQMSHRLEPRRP

[4] = molecular target: Rap guanine nucleotide exchange factor 4 (Homo sapiens) (UniProt Q8WZA2); assay: Confirmatory qHTS for antagonist of cAMP-regulated guanine nucleotide exchange factor 4 (EPAC2) (AID 1645885); also: nearly all actives have a fitted effect of over 25% in size; also: potency is read from the fitted curve at half-maximal effect
[5] = molecular target: Rap guanine nucleotide exchange factor 3 (Homo sapiens) (UniProt O95398); assay: Counterscreen qHTS for antagonist of cAMP-regulated guanine nucleotide exchange factor 3 (EPAC1) (AID 1645888);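 also: fluorescence loss as bound BODIPY-GDP is released from Rap1B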
Procedure, shortened: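 Measured: fluorescence of BODIPY-GDP bound to Rap1B, which falls as exchange proceeds. Conditions include 50 uM competing GDP, 5 and 30 min reads, and a later cAMP challenge for antagonist detection.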

[6] = Primary qHTS for inhibitors of nuclear receptor binding SET domain protein 2 (NSD2) in an isogenic RCH-ACV NSD2 p.E1099K mutant (9B) (AID 1645876); also: potency is read from the fitted curve at half-maximal effect; nearly all actives have a fitted effect of over 70% in size
[7] = Primary qHTS for inhibitors of nuclear receptor binding SET domain protein 2 (NSD2) in an RCH-ACV wild type WT cells (2C) (AID 1645877); also: potency is read from the fitted curve at half-maximal effect; nearly all actives have a fitted effect of over 70% in size

CCCCNC(=O)c1c(N)n(CCCOC)c2nc3ccccc3nc12
Potency [1]: 84.9 µM (active)
Potency [2]: inactive
Potency [3]: inactive

COC(=O)c1cn(Cc2ccc(F)cc2)c2ccccc12
Potency [1]: inactive
Potency [2]: inactive
Potency [3]: inactive
Potency [4]: inactive

Cc1cc(/C=C2\C(=O)NC(=O)N(c3ccc(Cl)cc3)C2=O)c(C)n1-c1sc2c(c1C#N)CCCC2
Potency [1]: 11.2 µM (active)
Potency [2]: inactive
activation [3]: 3.87% [at 17.1 µM, percent relative to cAMP agonist control]
activity change, negative = inhibition [4]: -14.9% [at 12.7 µM]
activity change, negative = inhibition [5]: -13.5% [at 30.8 µM]

CCOC(=O)[C@]12Cc3ccccc3[C@H]1N(C1CCCCC1)C(=O)c1cc(OC)ccc12
Potency [1]: inactive
Potency [2]: inactive
Potency [3]: inactive
Potency [4]: inactive

CCCNC(=O)N1[C@H]2CC[C@@H]1C(C(=O)OC)=C(c1ccc(F)cc1OCc1ccccc1)C2
Potency [1]: inactive
Potency [2]: inactive
Potency [3]: inactive
Potency [4]: inactive
outcome [5]: inactive

COC(=O)c1cn(C(=O)c2cccc3ccccc23)c2ccccc12
Potency [1]: inactive
Potency [2]: inactive
Potency [3]: inactive
Potency [4]: inactive
outcome [5]: inactive

CCOC(=O)[C@]12Cc3ccc(C)cc3[C@H]1N(C1CCCCC1)C(=O)c1cc(OC)ccc12
Potency [1]: inactive
Potency [2]: inactive
Potency [3]: inactive
Potency [4]: inactive
outcome [5]: inactive

CCOC(=O)c1cc(CC)sc1/N=C/c1c(O)[nH]c(=S)[nH]c1=O
Potency [1]: inactive
Potency [2]: 100 µM (active)
Potency [3]: 100 µM (active)
Potency [4]: inactive

CCOC(=O)[C@]12Cc3cc(Cl)ccc3[C@H]1N(C1CCCCC1)C(=O)c1ccccc12
Potency [1]: inactive
Potency [2]: inactive
Potency [3]: inactive
Potency [4]: inactive
outcome [5]: inactive

COc1cccc(-n2c(/C=C/c3ccc(O)c(O)c3)nc3ccccc3c2=O)c1
Potency [1]: 31.6 µM (active)
Potency [2]: inactive
activation [3]: 9.04% [at 17.1 µM, percent relative to cAMP agonist control]
activity change, negative = inhibition [4]: -22.6% [at 12.7 µM]
activity change, negative = inhibition [5]: 2.65% [at 30.8 µM]

O=C(c1ccco1)c1cn(Cc2ccccc2)c2ccccc12
Potency [1]: inactive
Potency [2]: inactive
Potency [3]: inactive

CCOC(=O)[C@]12Cc3cc(N(C)C)ccc3[C@H]1N(Cc1ccccc1)C(=O)c1ccccc12
Potency [1]: inactive
Potency [2]: inactive

COC[C@@H]1OC(=O)c2coc3c2[C@]1(C)C1=C(C3=O)[C@H]2CC[C@H](O)[C@@]2(C)C[C@@H]1OC(C)=O
Potency [6]: 0.82 µM (active)
Potency [7]: 0.651 µM (active)

CC(C)C/C(=N/O)c1cn(C)c2ccccc12
Potency [1]: inactive
Potency [2]: inactive
Potency [3]: inactive

CCN1/C(=C/C=C/C2=[N+](CC)c3ccccc3C2(C)C)C(C)(C)c2ccccc21
Potency [1]: inactive
Potency [2]: 56.2 µM (active)
Potency [3]: 100 µM (active)
Potency [4]: inactive
outcome [5]: inactive

COC(=O)N1C(c2ccccc2)C1c1ccccc1 (stereo unspecified)
Potency [1]: inactive
Potency [2]: inactive
activation [3]: 10.2% [at 17.1 µM, percent relative to cAMP agonist control]

COC(=O)[C@]12CCC(C)(C)C[C@@H]1[C@@H]1C(=O)C=C3[C@]4(C)C=C(C#N)C(=O)C(C)(C)[C@@H]4CC[C@@]3(C)[C@]1(C)CC2
Potency [6]: 0.461 µM (active)
Potency [7]: 0.326 µM (active)

COc1ccc(CN2C(=O)NC(=O)/C(=C/c3ccc([N+](=O)[O-])s3)C2=O)cc1
Potency [1]: 9.53 µM (active)
Potency [2]: inactive
Potency [3]: inactive

CCOC(=O)C1CCCN(c2ccc([N+](=O)[O-])c3nonc23)C1 (stereo unspecified)
Potency [1]: inactive
Potency [2]: 112 µM (active)
Potency [3]: 100 µM (active)
Potency [4]: inactive

O=c1[nH]c(O)c(C=Nc2ccccc2Sc2ccccc2)c(=O)[nH]1
Potency [1]: inactive
Potency [2]: inactive
Potency [3]: inactive
Potency [4]: inactive
outcome [5]: inactive

O=C1NC(=O)N(c2cccc(Cl)c2)C(=O)/C1=C\c1ccc(Sc2nc3ccccc3[nH]2)o1
Potency [1]: 28.2 µM (active)
Potency [2]: inactive
activation [3]: 5.77% [at 17.1 µM, percent relative to cAMP agonist control]
activity change, negative = inhibition [4]: 0.757% [at 12.7 µM]
activity change, negative = inhibition [5]: 2.39% [at 30.8 µM]

Nc1c(C(=O)Nc2ccc(Br)cc2F)sc2nc3c(cc12)N1CCC3CC1
Potency [1]: inactive
Potency [2]: inactive
Potency [3]: inactive
activity change, negative = inhibition [4]: -17.9% [at 12.7 µM]
outcome [5]: inactive

Cc1ccc(N2C(=O)NC(=O)/C(=C\c3cc(C)n(-c4sc5c(c4C#N)CCCC5)c3C)C2=O)cc1
Potency [1]: 16.9 µM (active)
Potency [2]: inactive
Potency [3]: inactive
Potency [4]: inactive

O=Cc1c(C(=O)O)n(Cc2ccc(Cl)cc2)c2ccccc12
Potency [1]: inactive
Potency [2]: inactive
Potency [3]: inactive
Potency [4]: 42.6 µM (active)
outcome [5]: inactive

CN(C)CC(C(=O)Cc1ccccc1)c1ccccc1 (stereo unspecified)
Potency [1]: inactive
Potency [2]: inactive
Potency [3]: inactive
Potency [4]: inactive
outcome [5]: inactive

CCN1C(=O)C(=C/C=C/c2ccco2)C(=O)N(CC)C1=S
Potency [1]: inactive
Potency [2]: inactive
Potency [3]: inactive
Potency [4]: inactive
outcome [5]: inactive

COc1ccc(-n2c(O)c(/C=C3\C=Nc4ccc(Br)cc43)c(=O)[nH]c2=O)c(OC)c1
Potency [1]: 37.9 µM (active)
Potency [2]: inactive
Potency [3]: inactive
Potency [4]: inactive
outcome [5]: inactive

COc1ccc(N=Cc2c(O)n(Cc3ccccc3)c(=S)[nH]c2=O)c(OC)c1
Potency [1]: inactive
Potency [2]: 79.4 µM (active)
Potency [3]: 100 µM (active)
Potency [4]: inactive
outcome [5]: inactive
